We go through 34 compounds from the supplement of paper PMC8975748.

Where a name gives a salt, the structure may show the parent alone.

The assay concerns Saccharomyces cerevisiae BY4741 SeMeCo community. Kind of assay: z-score of subpopulation abundance vs DMSO median, subpopulation auxotrophic for HU; higher = larger share of this subpopulation than in DMSO controls. Conditions: 10 µM; 24 h; SM minimal medium; subpopulation (auxotrophy): HU. On the procedure: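 Fluorescent four-plasmid SeMeCo (self-establishing metabolically cooperating S. cerevisiae BY4741 community; plasmids pH-mRuby2, pL-mWasabi, pU-eCFP, pM-TagRFP657) was grown 24 h in minimal SM medium with each Selleck FDA-approved drug at 10 µM in 384-well plates. Cells were fixed and imaged by high-content confocal microscopy. For each auxotrophic subpopulation (and the prototroph), a z-score gives the deviation from the DMSO vehicle-control population median.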
Consider `COc1ccc(C(CN(C)C)C2(O)CCCCC2)cc1` (centres undefined) [Venlafaxine HCl], for which the “z-score of subpopulation abundance” value was -0.07.

On to `C=CN1CCCC1=O.II` [Povidone iodine], for which the “z-score of subpopulation abundance” value turned out to be 1.56. With `CN(C)C(=O)Oc1cccc([N+](C)(C)C)c1` [Neostigmine Bromide] the figure was -0.26; with `CC(NC(C)(C)C)C(=O)c1cccc(Cl)c1` (centres undefined) [Amfebutamone (Bupropion) HCl], -0.9; with `C[CH2][Hg][S]c1ccccc1C(=O)[O-].[Na+]` [Thimerosal], 6.59. With `CC[C@H]1CN2CC[C@]3(C(=O)Nc4ccccc43)[C@@H]2C[C@@H]1/C(=C\OC)C(=O)OC` [Rhynchophylline] the figure was 0.35.

As for `C[C@H]1O[C@H](O[C@H]2[C@H](O)[C@@H](O)[C@@H](O)[C@H](O)[C@@H]2O)[C@@H](N)C[C@@H]1NC(=N)C(=O)O` [Kasugamycin hydrochloride], the “z-score of subpopulation abundance” value was -0.33. Turning to `CCN(CC)CCOC(=O)C(O)(c1ccccc1)c1ccccc1` [Benactyzine hydrochloride], the “z-score of subpopulation abundance” value came out at 1.62. With `C=CC[C@]1(O)CC[C@H]2[C@@H]3CCC4=CC(=O)CCC4=C3C=C[C@@]21C` [Altrenogest] the figure was -1.33; with `COc1ccc2[nH]cc(CCN)c2c1` [5-Methoxytryptamine], 0.53.

On to `C=C[C@H]1CN2CC[C@H]1C[C@H]2[C@H](O)c1ccnc2ccccc12` [Cinchonidine], for which the “z-score of subpopulation abundance” value is -0.45.

For `CN(C)[C@@H]1C(=O)C(C(N)=O)=C(O)[C@@]2(O)C(=O)C3=C(O)c4c(O)cccc4[C@@](C)(O)[C@H]3C[C@@H]12` [Tetracycline HCl], the “z-score of subpopulation abundance” value is -0.3. The same measure for `O=C(O[C@H]1C[C@H]2CC[C@@H](C1)[N+]21CCCC1)C(O)(c1ccccc1)c1ccccc1` [Trospium chloride]: 0.09; for `N[C@@H]1C[C@H]1c1ccccc1` [Tranylcypromine (2-PCPA) HCl]: 0.44. With `COc1ccc(C=O)cc1` [p-Anisaldehyde] the figure was -0.72; with `O=c1cccc2n1C[C@@H]1CNC[C@H]2C1` [Cytisine], -0.56. As to `CN1C(=O)COc2c(C(=O)NC3CN4CCC3CC4)cc(Cl)cc21` (centres undefined) [Azasetron HCl], the “z-score of subpopulation abundance” value is -0.34.

Turning to `Cn1cc(C2=C(c3cn(C4CCN(Cc5ccccn5)CC4)c4ccccc34)C(=O)NC2=O)c2ccccc21`, the “z-score of subpopulation abundance” value is -0.2. With `O=c1[nH]c2ccccc2n1CCCN1CCC(n2c(=O)[nH]c3cc(Cl)ccc32)CC1` [Domperidone] the figure was 0.86; with `Cc1cc(O)ccc1Cl` [Chlorocresol], -1.07; with `CN1[C@@H]2CC[C@H]1C[C@@H](OC(=O)C(CO)c1ccccc1)C2` (some centres undefined) [Atropine sulfate monohydrate], 0.23. With `CNC1CC(N)C(O)C(OC2OC(CO)C(O)C3OC4(OC(C(N)CO)C(O)C(O)C4O)OC23)C1O` (centres undefined) [Hygromycin B] the figure was -0.07; with `COc1ccc2c(c1)[C@]13CCCC[C@@H]1[C@H](C2)N(C)CC3` [Dextromethorphan hydrobromide hydrate], -0.61. Take `CC(C)=CCOc1c2occc2cc2ccc(=O)oc12` [Imperatorin]: the “z-score of subpopulation abundance” value came to 0.85. The same measure for `CCN(C)C(=O)Oc1cccc([C@H](C)N(C)C)c1` [Rivastigmine]: 0.2; for `Oc1cccc2cccnc12` [8-Hydroxyquinoline]: -1.16. The same measure for `C=C(C)[C@H]1Cc2c(ccc3c2O[C@@H]2COc4cc(OC)c(OC)cc4[C@@H]2C3=O)O1` [Rotenone (Barbasco)]: 1.02; for `CN1[C@@H]2C[C@@H](OC(=O)[C@H](CO)c3ccccc3)C[C@H]1[C@@H]1O[C@@H]12` [Scopolamine HBr trihydrate]: -0.46. The same measure for `CC[N+](C)(CC)CCOC(=O)C(O)(c1ccccc1)c1ccccc1` [Methylbenactyzine Bromide]: -0.63; for `CC[C@@H](C(N)=O)N1CCCC1=O` [Levetiracetam]: -0.75. Turning to `COc1cc2c(cc1OC)C1CC(=O)C(CC(C)C)CN1CC2` (centres undefined) [Tetrabenazine (Xenazine)], the “z-score of subpopulation abundance” value is -1.24.

As to `CC(=O)OCC1=C(C(=O)O)N2C(=O)C(N)C2SC1` (centres undefined) [7-Aminocephalosporanic acid], the “z-score of subpopulation abundance” value was 0.37. With `C=CCN1C[C@H](C(=O)N(CCCN(C)C)C(=O)NCC)C[C@@H]2c3cccc4[nH]cc(c34)C[C@H]21` [Cabergoline] the figure was 0.39; with `CC(C)N(CCC(C(N)=O)(c1ccccc1)c1ccccn1)C(C)C` (centres undefined) [Disopyramide], -0.45.
